{
  "source": "PubChem BioAssay (Tox21)",
  "note": "Records with an inconclusive call do not appear. A number with no mark means an inactive call. The source made the active and inactive calls. Calls come from the whole dose curve; as a rule, active = well fitted cell-killing curve with a large enough effect in the repeat runs; inconclusive = weak or mixed curves, or effect the other way; inactive = flat fitted curve, though single readings scatter. % is set by controls: 0 for no effect and ±100 for the full control effect; potency is the fitted concentration of half-maximal effect.",
  "data": [
    {"assay": "cAMP Responsive Elements (CRE) small molecule agonists, cell-based qHTS assay: qHTS cell viability counter screen (AID 2060914); note: nearly all actives have a fitted effect of over 50% in size", "conditions": "CRE-bla HEK293T viability, CellTiter-Glo luminescence, 5 h; series mostly up to 92.4 µM; activity change, negative = cytotoxicity: at the top concentration", "in_short": "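Cytotoxicity was measured as ATP luminescence (CellTiter-Glo, 30 min at room temperature) in the same wells as the CRE-bla FRET read-out. HEK293T CRE-bla cells had 3 h compound exposure at 37C/5% CO2.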", "values": [
      {"smiles": "CNC(=O)c1c(I)c(NC(=O)CCCCC(=O)Nc2c(I)c(C(=O)O)c(I)c(C(=O)NC)c2I)c(I)c(C(=O)O)c1I", "activity change, negative = cytotoxicity": "-10.9% [at 42.5 µM]"},
      {"smiles": "CC/C=C(\\C(=O)N[C@@H]1C(=O)N2C(C(=O)OCOC(=O)C(C)(C)C)=C(COC(N)=O)CS[C@H]12)c1csc(N)n1", "Potency": "inactive"},
      {"smiles": "C=CCCCCCCC=C", "activity change, negative = cytotoxicity": "-2.6%"},
      {"smiles": "CN(C)CCCOC1(Cc2ccccc2)CCCCCC1", "activity change, negative = cytotoxicity": "3.11% [at 42.5 µM]"},
      {"smiles": "CCCCCCCC(=O)[O-].CCCCCCCC(=O)[O-].[Zn+2]", "activity change, negative = cytotoxicity": "4.23% [at 42.5 µM]"},
      {"smiles": "CC(C)CCOC(=O)CC(C)C", "activity change, negative = cytotoxicity": "-9.84%"},
      {"smiles": "CC(C)(C)c1csc(-c2cc3cc(OCc4ccccc4CC(=O)O)ccc3o2)n1", "activity change, negative = cytotoxicity": "-19.7%"},
      {"smiles": "Brc1cc2ccccc2c2ccccc12", "activity change, negative = cytotoxicity": "2.69%"},
      {"smiles": "Cc1ccc(NC=O)c(C)c1", "activity change, negative = cytotoxicity": "4.16%"},
      {"smiles": "CC[N+](C)(C)c1cccc(O)c1", "activity change, negative = cytotoxicity": "-7.27% [at 42.5 µM]"},
      {"smiles": "COc1ccccc1NC(=O)c1cc2ccccc2cc1O", "Potency": "30.6 µM (active)"},
      {"smiles": "CC/C(=C(\\c1ccccc1)c1ccc(OCCN(C)C)cc1)c1ccccc1", "Potency": "inactive"},
      {"smiles": "CC(C)(C)c1ccc(C=O)cc1", "activity change, negative = cytotoxicity": "5.26%"},
      {"smiles": "O=C(O)CO", "activity change, negative = cytotoxicity": "7.47%"},
      {"smiles": "CC(=O)[C@@]1(O)CC[C@H]2[C@@H]3C[C@H](C)C4=CC(=O)C=C[C@]4(C)[C@@]3(F)[C@@H](O)C[C@@]21C", "Potency": "inactive"},
      {"smiles": "CC(C)(C)CC(C)(C)c1ccc(O)c(Cc2ccc(Cl)cc2Cl)c1", "Potency": "13.3 µM (active)"},
      {"smiles": "CCCCCCCC/C=C\\CCCCCCCC(=O)OCC", "activity change, negative = cytotoxicity": "0.225%"},
      {"smiles": "CC(C)(C)c1cc(CCC(=O)NN)cc(C(C)(C)C)c1O", "activity change, negative = cytotoxicity": "-4.92%"},
      {"smiles": "CSc1ccc(C=O)cc1", "activity change, negative = cytotoxicity": "13.3%"},
      {"smiles": "COc1cc([C@@H]2c3cc4c(cc3[C@@H](O[C@@H]3O[C@@H]5CO[C@@H](C)O[C@H]5[C@H](O)[C@H]3O)[C@H]3COC(=O)[C@H]23)OCO4)cc(OC)c1O", "activity change, negative = cytotoxicity": "1.53%"},
      {"smiles": "CCCCC(CC)COCC1CO1", "note": "(stereo not given)", "Potency": "inactive"},
      {"smiles": "c1ccc2scnc2c1", "Potency": "inactive"},
      {"smiles": "CCN(CC)C(=O)c1cc(S(=O)(=O)Cc2ccccc2)c(N2CCC(c3ccccc3)CC2)cc1N(CC)CCN(C)C", "activity change, negative = cytotoxicity": "-21% [at 42.5 µM]"},
      {"smiles": "CCOc1ccc([N+](=O)[O-])cc1", "activity change, negative = cytotoxicity": "-20.2%"},
      {"smiles": "CC(C)(N=C=O)c1cccc(C(C)(C)N=C=O)c1", "Potency": "inactive"},
      {"smiles": "O=C(N[C@@H](c1ccccc1)[C@@H]1CCCCN1)c1cccc(C(F)(F)F)c1Cl", "activity change, negative = cytotoxicity": "0.319%"},
      {"smiles": "Cc1c[nH]c(=S)[nH]c1=O", "activity change, negative = cytotoxicity": "12.5%"},
      {"smiles": "O=C1NC(=O)C2CC=CCC12", "note": "(stereo not given)", "activity change, negative = cytotoxicity": "-6.32%"},
      {"smiles": "CCCC(=O)OCCc1ccccc1", "activity change, negative = cytotoxicity": "18.8%"},
      {"smiles": "CC(C(=O)O)c1ccc2c(c1)[nH]c1ccc(Cl)cc12", "note": "(stereo not given)", "activity change, negative = cytotoxicity": "8.45% [at 42.5 µM]"},
      {"smiles": "CC1CCC(C(C)(C)S)C(=O)C1", "note": "(stereo not given)", "activity change, negative = cytotoxicity": "0.901%"},
      {"smiles": "CC(C)COC(=O)COc1ccc(Cl)cc1Cl", "activity change, negative = cytotoxicity": "5.35%"},
      {"smiles": "CC(C(O)c1ccccc1)N(C)CCOC(c1ccccc1)c1ccccc1", "note": "(stereo not given)", "activity change, negative = cytotoxicity": "-10% [at 42.5 µM]"},
      {"smiles": "CCCCCCOc1ccc(N)cc1", "activity change, negative = cytotoxicity": "-11%"},
      {"smiles": "CCCCCOC(=O)c1ccc(O)cc1", "activity change, negative = cytotoxicity": "-9.75%"},
      {"smiles": "NC(=O)n1c(O)c(C(=O)c2cccs2)c2cc(Cl)ccc21", "activity change, negative = cytotoxicity": "-6.91% [at 42.5 µM]"},
      {"smiles": "NC(=O)c1c(Cl)cccc1Cl", "activity change, negative = cytotoxicity": "9.68%"},
      {"smiles": "O=C1OC[C@H](Cc2cccc(O)c2)[C@H]1Cc1cccc(O)c1", "activity change, negative = cytotoxicity": "-0.0714% [at 42.5 µM]"},
      {"smiles": "CCCCC[Si](OCC)(OCC)OCC", "activity change, negative = cytotoxicity": "-6.18%"},
      {"smiles": "CCCCOC(=O)CCC(C)=O", "activity change, negative = cytotoxicity": "6.15%"}
    ]}
  ]
}
